# Measurements taken from PubChem BioAssay (NCI).
# Compounds without any hit were thinned out: in the full panel of roughly 79,000, 15% have a hit. Values without a mark were called inactive. Rule as the data show it: active = growth inhibition above about 70%; inactive = the rest.
# How the values were obtained:
# [1] = NCI Yeast Anticancer Drug Screen. Data for the rad50 strain (AID 155);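 also: 0% = growth of vehicle-only cultures of the same strain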; conditions: S. cerevisiae rad50 strain growth inhibition; at 50.0 µM; stronger effect = higher value
# Outline: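 Genetically altered yeast (DNA repair pathway); compound treatment; growth inhibition vs vehicle ctrl.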
# [2] = NCI Yeast Anticancer Drug Screen. Data for the mlh1 rad18 strain (AID 175); conditions: S. cerevisiae mlh1 rad18 strain growth inhibition; at 50.0 µM; stronger effect = higher value
# Outline: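 Yeast w/ defined DNA-repair lesions; compound exposure; growth vs vehicle controls → % inhibition.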
# [3] = NCI Yeast Anticancer Drug Screen. Data for the mec2-1 strain (AID 157); conditions: S. cerevisiae mec2-1 strain, at 50.0 µM, stronger effect = higher value
# Outline: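 Yeast mec2-1 mutant treated with compound. Readout: growth inhibition vs vehicle controls.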
# [4] = NCI Yeast Anticancer Drug Screen. Data for the sgs1 mgt1 strain (AID 161);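 also: 0% = growth of cultures given vehicle only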; conditions: S. cerevisiae sgs1 mgt1 strain, at 50.0 µM, stronger effect = higher value
# Outline: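 Read-out: growth inhibition vs vehicle controls. Cells: mutant yeast strain deficient in DNA damage repair.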
# [5] = NCI Yeast Anticancer Drug Screen. Data for the cln2 rad14 strain (AID 165);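 also: 0% = growth equal to vehicle treated cultures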; conditions: S. cerevisiae cln2 rad14 strain, at 50.0 µM, stronger effect = higher value
# Outline: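 cln2 rad14 yeast strain; compound exposure; growth inhibition read vs vehicle controls.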
# [6] = NCI Yeast Anticancer Drug Screen. Data for the bub3 strain (AID 167); conditions: S. cerevisiae bub3 mutant strain, at 50.0 µM, stronger effect = higher value
# Outline: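 Yeast carrying a defined mutation is treated with each compound, and growth is compared with that of vehicle-exposed cells to give inhibition.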
smiles,measurement,setting,value
NC(CCC(=O)OCc1ccccc1)C(=O)OCc1ccccc1 (centres undefined),growth inhibition,[1],-0.95%
same,growth inhibition,[2],9.25%
COc1cc(/C=N/N2CCCCC2)cc(OC)c1OC,growth inhibition,[3],-16.6%
same,growth inhibition,[2],-21.8%
COc1cc(/C=C(/C#N)C(N)=O)ccc1O,growth inhibition,[1],-1.7%
same,growth inhibition,[2],-54.9%
C1CCCCNCCC1,growth inhibition,[3],-22.2%
same,growth inhibition,[4],-56.5%
same,growth inhibition,[5],-3.4%
same,growth inhibition,[6],-26.7%
same,growth inhibition,[2],-27.3%
COc1ccc(/C=N\NC(=O)OC(C)(C)C)c(OC)c1OC,growth inhibition,[1],-23.8%
same,growth inhibition,[2],-24.4%
NC(=O)CC1OC(=O)Cc2cc3c(c(O)c21)C(=O)c1c(O)cccc1C3=O (centres undefined),growth inhibition,[3],3.55%
same,growth inhibition,[5],27.7%
same,growth inhibition,[6],16.5%
same,growth inhibition,[2],-28.6%
COc1cc(-c2cc(=O)c3ccc(O)cc3o2)cc(OC)c1OC,growth inhibition,[1],10.1%
same,growth inhibition,[2],2.2%
COc1ccc(COC(=O)N=[N+]=[N-])cc1,growth inhibition,[3],3.85%
same,growth inhibition,[2],13.4%
[O-]c1ccccc1/C=N/C(/N=C/c1ccccc1[O-])c1ccccc1O.[O-]c1ccccc1/C=N/C(/N=C/c1ccccc1[O-])c1ccccc1O.[Zr+4],growth inhibition,[3],6.4%
same,growth inhibition,[4],-1.6%
same,growth inhibition,[6],14.2%
same,growth inhibition,[2],2.4%
COC(=O)c1ccc2oc(=O)cc(C)c2c1O,growth inhibition,[1],-7.6%
same,growth inhibition,[2],11.7%
CC/C(=C\c1cccc([N+](=O)[O-])c1)C(=O)O,growth inhibition,[3],-25.6%
same,growth inhibition,[2],-5.55%
